About 7,900 targets were measured; listed, in parts, are those with a hit and a random draw of the rest. About 0.6% of all pairs of compound and target were hits.
compound: CC[C@H](C)[C@@H](C(=O)N[C@@H]([C@@H](C)O)C(=O)N[C@@H](CC(C)C)C(=O)[C@]1(CO1)C)NC(=O)[C@H]([C@@H](C)CC)N(C)C(=O)C [epoxomicin]; test: log2 fold change, soluble protein after heating vs DMSO (PISA); higher = thermal stabilisation; K562 cells, 10 uM, 30 min; active = over 0.2 and 3.5 SD of the protein, either way, in both replicates (recomputed)
Procedure, shortened: (§1)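 Soluble protein was defined as the supernatant after 21,000xg for 90 min. It came from K562 cells at 2×10^6 cells/mL given 10 μM compound for 30 min, heated in aliquots for 3 min across 48°C-58°C, pooled, and extracted in PBS with 0.5% NP-40 at 4°C, and was quantified by TMTpro 16plex LC-MS/MS with equalised channel sums. Thermal stability against control samples, from duplicates, is reported as log2 fold change.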

Sequence of UniProt O43529 (O43529 whole entry, looked up): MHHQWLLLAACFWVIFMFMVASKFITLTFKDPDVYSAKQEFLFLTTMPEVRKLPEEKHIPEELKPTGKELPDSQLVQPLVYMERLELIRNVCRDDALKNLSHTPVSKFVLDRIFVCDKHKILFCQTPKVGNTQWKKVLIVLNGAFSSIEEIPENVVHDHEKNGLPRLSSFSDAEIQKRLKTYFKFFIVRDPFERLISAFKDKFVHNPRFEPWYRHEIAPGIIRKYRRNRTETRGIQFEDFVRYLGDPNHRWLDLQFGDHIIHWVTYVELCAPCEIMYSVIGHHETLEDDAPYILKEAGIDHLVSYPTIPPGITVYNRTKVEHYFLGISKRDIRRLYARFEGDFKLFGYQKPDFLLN
Sequence of UniProt Q96MX0 (Q96MX0 whole entry, looked up): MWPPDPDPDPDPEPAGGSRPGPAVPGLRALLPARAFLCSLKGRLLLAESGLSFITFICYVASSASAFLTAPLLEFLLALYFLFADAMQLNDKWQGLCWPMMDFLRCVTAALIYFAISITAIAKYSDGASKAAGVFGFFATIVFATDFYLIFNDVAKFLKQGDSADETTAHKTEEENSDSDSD
Sequence of UniProt Q00537 (Q00537 whole entry, looked up): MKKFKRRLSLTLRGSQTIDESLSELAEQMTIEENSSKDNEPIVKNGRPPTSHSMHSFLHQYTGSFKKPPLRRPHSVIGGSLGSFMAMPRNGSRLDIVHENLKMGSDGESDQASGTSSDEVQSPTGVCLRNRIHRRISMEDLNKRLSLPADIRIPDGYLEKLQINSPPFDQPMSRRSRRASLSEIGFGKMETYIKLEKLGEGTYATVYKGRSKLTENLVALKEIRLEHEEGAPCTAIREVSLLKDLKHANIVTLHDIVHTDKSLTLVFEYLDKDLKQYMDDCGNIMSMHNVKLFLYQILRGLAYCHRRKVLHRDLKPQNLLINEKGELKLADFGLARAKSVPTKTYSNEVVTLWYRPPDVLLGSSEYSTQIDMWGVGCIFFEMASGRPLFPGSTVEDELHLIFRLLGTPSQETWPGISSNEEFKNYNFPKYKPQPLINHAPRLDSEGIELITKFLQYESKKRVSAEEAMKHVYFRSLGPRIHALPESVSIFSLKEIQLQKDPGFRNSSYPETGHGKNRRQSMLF
Sequence of UniProt P46527 (P46527 whole entry, looked up): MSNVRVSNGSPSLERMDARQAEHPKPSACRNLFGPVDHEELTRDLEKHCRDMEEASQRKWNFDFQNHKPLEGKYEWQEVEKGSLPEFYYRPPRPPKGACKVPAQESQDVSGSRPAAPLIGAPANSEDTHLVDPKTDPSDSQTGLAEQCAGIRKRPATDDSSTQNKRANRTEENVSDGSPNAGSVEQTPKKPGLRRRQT
Sequence of UniProt P48730 (P48730 whole entry, looked up): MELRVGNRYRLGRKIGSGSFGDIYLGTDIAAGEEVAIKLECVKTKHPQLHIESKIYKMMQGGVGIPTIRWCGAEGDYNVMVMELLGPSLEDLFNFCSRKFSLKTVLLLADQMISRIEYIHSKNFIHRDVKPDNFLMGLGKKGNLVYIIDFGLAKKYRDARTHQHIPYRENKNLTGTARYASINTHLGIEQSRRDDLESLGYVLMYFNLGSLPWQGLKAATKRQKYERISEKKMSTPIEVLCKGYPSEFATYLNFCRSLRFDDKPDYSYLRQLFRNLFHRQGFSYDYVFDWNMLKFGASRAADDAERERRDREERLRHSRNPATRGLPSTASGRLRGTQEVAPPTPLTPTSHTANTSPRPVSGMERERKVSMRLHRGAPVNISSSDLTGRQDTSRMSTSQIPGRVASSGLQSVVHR
Sequence of UniProt Q9H9S4 (Q9H9S4 whole entry, looked up): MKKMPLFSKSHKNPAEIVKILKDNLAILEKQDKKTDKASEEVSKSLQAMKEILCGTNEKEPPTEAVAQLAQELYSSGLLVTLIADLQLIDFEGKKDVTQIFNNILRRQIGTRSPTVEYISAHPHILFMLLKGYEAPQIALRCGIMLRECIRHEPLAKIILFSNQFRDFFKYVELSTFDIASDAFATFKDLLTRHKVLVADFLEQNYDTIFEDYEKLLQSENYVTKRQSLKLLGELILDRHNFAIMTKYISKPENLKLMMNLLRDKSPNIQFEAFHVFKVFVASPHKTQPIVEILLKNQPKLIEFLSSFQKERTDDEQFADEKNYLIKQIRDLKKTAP
Sequence of UniProt Q69YH5 (Q69YH5 whole entry, looked up): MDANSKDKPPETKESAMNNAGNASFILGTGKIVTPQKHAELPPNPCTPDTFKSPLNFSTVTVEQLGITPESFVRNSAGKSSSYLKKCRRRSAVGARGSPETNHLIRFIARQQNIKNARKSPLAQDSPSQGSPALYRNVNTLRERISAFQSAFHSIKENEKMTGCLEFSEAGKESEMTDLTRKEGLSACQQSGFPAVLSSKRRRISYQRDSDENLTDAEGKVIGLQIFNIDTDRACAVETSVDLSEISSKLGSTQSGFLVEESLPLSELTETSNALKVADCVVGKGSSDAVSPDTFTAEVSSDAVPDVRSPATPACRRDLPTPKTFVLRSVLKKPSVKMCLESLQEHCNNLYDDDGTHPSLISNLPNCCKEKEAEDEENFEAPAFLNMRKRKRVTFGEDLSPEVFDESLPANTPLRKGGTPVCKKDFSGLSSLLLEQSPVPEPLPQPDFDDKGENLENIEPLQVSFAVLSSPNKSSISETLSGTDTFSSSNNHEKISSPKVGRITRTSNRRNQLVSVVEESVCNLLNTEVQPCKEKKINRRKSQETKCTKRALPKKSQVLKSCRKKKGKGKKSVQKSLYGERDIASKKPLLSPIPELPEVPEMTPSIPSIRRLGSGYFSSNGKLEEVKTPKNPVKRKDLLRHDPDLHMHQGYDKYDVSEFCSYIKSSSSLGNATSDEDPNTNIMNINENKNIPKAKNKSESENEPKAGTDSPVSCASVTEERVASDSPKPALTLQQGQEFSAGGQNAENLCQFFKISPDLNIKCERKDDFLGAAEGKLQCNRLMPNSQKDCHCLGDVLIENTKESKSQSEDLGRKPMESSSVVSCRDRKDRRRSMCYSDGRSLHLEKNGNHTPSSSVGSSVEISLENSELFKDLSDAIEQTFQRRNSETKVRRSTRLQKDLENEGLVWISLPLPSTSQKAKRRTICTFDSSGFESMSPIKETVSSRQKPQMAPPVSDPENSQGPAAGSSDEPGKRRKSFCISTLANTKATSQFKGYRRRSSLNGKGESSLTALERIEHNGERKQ
Sequence of UniProt Q7Z4R8 (Q7Z4R8 whole entry, looked up): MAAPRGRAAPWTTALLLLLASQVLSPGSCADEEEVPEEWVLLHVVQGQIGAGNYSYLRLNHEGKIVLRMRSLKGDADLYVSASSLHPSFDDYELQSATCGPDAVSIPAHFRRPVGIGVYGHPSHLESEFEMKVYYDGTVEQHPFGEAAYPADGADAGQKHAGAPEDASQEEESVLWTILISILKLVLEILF
Sequence of UniProt Q96G28 (Q96G28 whole entry, looked up): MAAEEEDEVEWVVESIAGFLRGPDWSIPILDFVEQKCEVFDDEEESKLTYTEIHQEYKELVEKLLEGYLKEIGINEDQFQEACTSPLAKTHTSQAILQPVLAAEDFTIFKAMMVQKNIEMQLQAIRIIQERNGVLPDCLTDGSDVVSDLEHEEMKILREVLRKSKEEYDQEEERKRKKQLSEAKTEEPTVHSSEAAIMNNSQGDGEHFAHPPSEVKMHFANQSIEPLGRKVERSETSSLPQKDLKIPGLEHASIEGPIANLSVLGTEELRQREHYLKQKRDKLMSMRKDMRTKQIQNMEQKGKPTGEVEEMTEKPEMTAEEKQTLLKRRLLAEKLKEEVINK
Sequence of UniProt Q5BKX5 (Q5BKX5 whole entry, looked up): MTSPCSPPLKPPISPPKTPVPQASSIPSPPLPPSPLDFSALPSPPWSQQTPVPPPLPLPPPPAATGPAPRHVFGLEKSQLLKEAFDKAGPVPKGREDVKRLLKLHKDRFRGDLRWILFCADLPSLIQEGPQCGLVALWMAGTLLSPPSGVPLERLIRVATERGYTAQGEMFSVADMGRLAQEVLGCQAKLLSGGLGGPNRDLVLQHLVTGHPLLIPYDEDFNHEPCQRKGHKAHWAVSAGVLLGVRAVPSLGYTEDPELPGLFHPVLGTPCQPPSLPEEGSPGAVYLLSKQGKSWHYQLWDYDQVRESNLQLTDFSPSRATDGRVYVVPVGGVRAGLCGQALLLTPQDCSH
Sequence of UniProt P24863 (P24863 whole entry, looked up): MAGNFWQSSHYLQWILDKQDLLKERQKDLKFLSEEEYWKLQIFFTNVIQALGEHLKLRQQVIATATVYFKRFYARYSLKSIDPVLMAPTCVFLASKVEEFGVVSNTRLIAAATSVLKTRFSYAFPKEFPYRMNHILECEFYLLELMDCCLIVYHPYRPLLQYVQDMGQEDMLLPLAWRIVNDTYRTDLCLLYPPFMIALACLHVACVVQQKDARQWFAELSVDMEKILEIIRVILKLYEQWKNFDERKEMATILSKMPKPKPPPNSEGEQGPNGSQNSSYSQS
Sequence of UniProt Q96LT7 (Q96LT7 whole entry, looked up): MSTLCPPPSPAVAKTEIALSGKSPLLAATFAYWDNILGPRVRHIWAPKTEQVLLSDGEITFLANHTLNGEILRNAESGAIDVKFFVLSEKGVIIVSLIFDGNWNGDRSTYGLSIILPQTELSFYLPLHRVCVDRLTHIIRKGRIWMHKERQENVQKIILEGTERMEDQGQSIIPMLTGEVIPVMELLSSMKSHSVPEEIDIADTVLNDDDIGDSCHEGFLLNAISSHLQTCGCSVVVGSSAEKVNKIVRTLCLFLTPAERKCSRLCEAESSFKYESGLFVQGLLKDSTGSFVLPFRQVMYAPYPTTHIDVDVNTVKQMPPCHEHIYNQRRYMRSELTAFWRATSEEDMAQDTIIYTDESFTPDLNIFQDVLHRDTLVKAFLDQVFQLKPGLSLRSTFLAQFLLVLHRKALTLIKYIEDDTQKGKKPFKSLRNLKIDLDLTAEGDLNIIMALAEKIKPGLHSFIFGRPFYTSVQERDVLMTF
Sequence of UniProt Q6P5X5 (Q6P5X5 whole entry, looked up): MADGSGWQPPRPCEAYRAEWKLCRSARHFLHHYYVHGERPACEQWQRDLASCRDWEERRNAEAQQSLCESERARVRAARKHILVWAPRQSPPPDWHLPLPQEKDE
Sequence of UniProt P24311 (P24311 whole entry, looked up): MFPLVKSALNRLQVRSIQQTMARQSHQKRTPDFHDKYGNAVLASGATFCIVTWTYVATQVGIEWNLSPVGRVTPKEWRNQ

log2 fold change, inactive:
CRYM-AS1 (UniProt A6NIL9) -0.107, CSNK1D (UniProt P48730) 0.026, CDCA2 (UniProt Q69YH5) -0.025, CMTM3 (UniProt Q96MX0) 0.075, CDK17 isoform 2 (UniProt Q00537) 0.07, CDKN1B (UniProt P46527) 0.393, CAB39L (UniProt Q9H9S4) 0.018, CHST10 (UniProt O43529) -0.019

compound: CCn1c(C(=O)N(C2CC2)C2CC2)cc2c3c(ncn3C)c(Nc3cc(C)n(C)n3)nc21; test: as above
Procedure, shortened: as §1

log2 fold change, inactive:
CFAP36 isoform 2 (UniProt Q96G28) 0.077, CENPE (UniProt Q02224) -0.079, C22orf39 (UniProt Q6P5X5) -0.08, COX7B (UniProt P24311) 0.065, CCM2 isoform 2 (UniProt Q9BSQ5) -0.047, CRTC1 isoform 2 (UniProt Q6UUV9) -0.164, CDK5 (UniProt Q00535) 0.004, C15orf41 (UniProt Q9Y2V0) -0.023, CCDC167 (UniProt Q9P0B6) -0.011, C6orf120 (UniProt Q7Z4R8) 0.095, C9orf72 (UniProt Q96LT7) 0.003, C19orf54 (UniProt Q5BKX5) -0.152, CDK19 (UniProt Q9BWU1) 0.038, COG2 (UniProt Q14746) 0.076, CCNC (UniProt P24863) 0.031, CCNDBP1 (UniProt O95273) -0.045, CIR1 (UniProt Q86X95) -0.015, CDK8 (UniProt P49336) 0.027, COX17 (UniProt Q14061) -0.097, CHAF1A (UniProt Q13111) -0.078, CRYM-AS1 (UniProt A6NIL9) 0.104, CORO2A (UniProt Q92828) -0.016, CSNK1D (UniProt P48730) -0.088, CDCA2 (UniProt Q69YH5) 0.015, CMTM3 (UniProt Q96MX0) -0.009, CDK17 isoform 2 (UniProt Q00537) 0.032, CDKN1B (UniProt P46527) -0.034, CAB39L (UniProt Q9H9S4) 0.008, CHST10 (UniProt O43529) -0.043, CLN8 (UniProt Q9UBY8) -0.101

From the supplement of paper PMC10849652
